# Unmarked numbers belong to inactive results. Calls of active or inactive are those of the source. Calls follow the shape of the dose curve; as a rule, active = well fitted curve in the direction sought with a large enough effect in the repeat runs; inconclusive = weak or mixed curves; inactive = flat fitted curve, though single readings scatter.
# Assay: qHTS assay to test for compound auto fluorescence at 590 nm (red) in HepG2 cells (AID 720674)
# Settings: HepG2 autofluorescence, red 540/590 nm, 1 h; series mostly up to 91.3 µM
# Method in brief: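 Rose Bengal sodium served as the red fluorophore standard. HepG2 monolayers (overnight attachment, MEM with 10% FBS) were exposed to test compounds for 1 hr at 37 C and read at Ex 540/Em 590 nm.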
# % is scaled to controls: 0 for no effect and ±100 for the full control effect.
Compound,outcome,"fluorescence, relative to Rose Bengal"
CC(C)(C)c1cccc(O)c1,inactive,
CCOc1ccccc1N,inactive,
CCCCCCC,inactive,
CCN1CC(CCN2CCOCC2)C(c2ccccc2)(c2ccccc2)C1=O (stereo unspecified),inactive,
COC(=O)C(C)O (stereo unspecified),inactive,
O=C1CCCc2ccccc21,inactive,
NC(=O)Cc1cccc(C(=O)c2ccccc2)c1N,inactive,
C=CC1CO1 (stereo unspecified),inactive,
CCN[C@H]1CN(CCCOC)S(=O)(=O)c2sc(S(N)(=O)=O)cc21,,-0.145% [at 18.6 µM]
CCCNC(C)C(=O)Nc1c(C)csc1C(=O)OC (stereo unspecified),,0.288% [at 18.6 µM]
CC(=O)N[C@@H](CC(C)C)C(=O)O,inactive,
O=C(O[C@@H](C(=O)O)[C@@H](OC(=O)c1ccccc1)C(=O)O)c1ccccc1,inactive,
C=CC(C)(O)CC/C=C(\C)CCC=C(C)C (stereo unspecified),inactive,
CC(C)C(=O)OCC(C)(C)C(O)C(C)C (stereo unspecified),inactive,
Cc1ccccc1C(=O)Nc1ccc(C(=O)N2CCCC(O)c3cc(Cl)ccc32)c(C)c1 (stereo unspecified),inactive,
CC(C)C(=O)OC/C=C/c1ccccc1,inactive,
CCOC(=O)[C@H](CCc1ccccc1)N[C@@H](C)C(=O)N1Cc2cc(OC)c(OC)cc2C[C@H]1C(=O)O,inactive,
CCOC(=O)C(Br)c1ccccc1 (stereo unspecified),inactive,

Compound,outcome,"fluorescence, relative to Rose Bengal"
C=C(C)C(=O)OCCOP(=O)(O)O,inactive,
NC/C=C/C(=O)O,inactive,
CC(C)c1ccccc1,inactive,
CCCCCCCCCC/C=C/C#N,inactive,
COc1ccccc1N1CCN(CCCNc2cc(=O)n(C)c(=O)n2C)CC1,inactive,
O=C1N(c2ccccc2)c2ccccc2C1(Cc1ccncc1)Cc1ccncc1,inactive,
OCc1c2ccccc2cc2ccccc12,inactive,
CC(C)(CO)[C@@H](O)C(=O)NCCC(=O)O,inactive,
NCCC(O)(P(=O)(O)O)P(=O)(O)O,inactive,
CN(C)Cc1ccccc1,inactive,
CC/C=C\CCOC(=O)CCCCC,inactive,
COC(=O)c1ccc(OC)cc1,inactive,
Cc1cc(S(=O)(=O)O)c(N)cc1Cl,inactive,
O=C(O)c1ccccc1Nc1cc(Cl)ccc1C(=O)O,inactive,
CCCCNC(=S)NCCCC,inactive,
O=C(O)c1cccc(Cl)c1Cl,inactive,
C=CCc1cc(OC)c(O)c(C(=O)NCCO)c1,inactive,
CC(C)(C)c1ccc(OC(=O)c2ccccc2O)cc1,inactive,

# Assay: qHTS assay to test for compound auto fluorescence at 535 nm (green) in HepG2 cells (AID 720675)
# Settings: green autofluorescence 485/535 nm, 1 h; series mostly up to 91.3 µM
Compound,outcome,"fluorescence, % of fluorescein control"
CCOc1ccccc1N,inactive,
CCN1CC(CCN2CCOCC2)C(c2ccccc2)(c2ccccc2)C1=O (stereo unspecified),inactive,
COC(=O)C(C)O (stereo unspecified),inactive,
O=C1CCCc2ccccc21,inactive,
C=CC1CO1 (stereo unspecified),inactive,
CCN[C@H]1CN(CCCOC)S(=O)(=O)c2sc(S(N)(=O)=O)cc21,,-0.244% [at 18.6 µM]
CCCNC(C)C(=O)Nc1c(C)csc1C(=O)OC (stereo unspecified),,-0.0675% [at 18.6 µM]
CC(=O)N[C@@H](CC(C)C)C(=O)O,inactive,
O=C(O[C@@H](C(=O)O)[C@@H](OC(=O)c1ccccc1)C(=O)O)c1ccccc1,inactive,
C=CC(C)(O)CC/C=C(\C)CCC=C(C)C (stereo unspecified),inactive,
CC(C)C(=O)OCC(C)(C)C(O)C(C)C (stereo unspecified),inactive,
Cc1ccccc1C(=O)Nc1ccc(C(=O)N2CCCC(O)c3cc(Cl)ccc32)c(C)c1 (stereo unspecified),inactive,
CC(C)C(=O)OC/C=C/c1ccccc1,inactive,
CCOC(=O)[C@H](CCc1ccccc1)N[C@@H](C)C(=O)N1Cc2cc(OC)c(OC)cc2C[C@H]1C(=O)O,inactive,
CCOC(=O)C(Br)c1ccccc1 (stereo unspecified),inactive,
NC/C=C/C(=O)O,inactive,
CCCCCCCCCC/C=C/C#N,inactive,
COc1ccccc1N1CCN(CCCNc2cc(=O)n(C)c(=O)n2C)CC1,inactive,
OCc1c2ccccc2cc2ccccc12,inactive,
CC(C)(CO)[C@@H](O)C(=O)NCCC(=O)O,inactive,
CC/C=C\CCOC(=O)CCCCC,inactive,
COC(=O)c1ccc(OC)cc1,inactive,
Cc1cc(S(=O)(=O)O)c(N)cc1Cl,inactive,
O=C(O)c1ccccc1Nc1cc(Cl)ccc1C(=O)O,inactive,
CCCCNC(=S)NCCCC,inactive,
O=C(O)c1cccc(Cl)c1Cl,inactive,
C=CCc1cc(OC)c(O)c(C(=O)NCCO)c1,inactive,
CC(C)(C)c1ccc(OC(=O)c2ccccc2O)cc1,inactive,

# Assay: qHTS assay to test for compound auto fluorescence at 460 nm (blue) in HEK293 cells (AID 720678)
# Settings: blue autofluorescence 405/460 nm; series mostly up to 91.3 µM
# Method in brief: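 HEK293 cells (2,000/well, medium with 10% dialyzed FBS) attached 4-5 hr, then exposed to compound overnight at 37C, 5% CO2. Blue fluorescence read at 405/460 nm, with triamterene as reference fluorophore.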
Compound,outcome,"fluorescence, % of triamterene"
CC(C)(C)c1cccc(O)c1,inactive,
CCCCCCC,inactive,
COC(=O)C(C)O (stereo unspecified),inactive,
O=C1CCCc2ccccc21,inactive,
NC(=O)Cc1cccc(C(=O)c2ccccc2)c1N,inactive,
C=CC1CO1 (stereo unspecified),inactive,
CCN[C@H]1CN(CCCOC)S(=O)(=O)c2sc(S(N)(=O)=O)cc21,,0.009% [at 18.6 µM]
CC(=O)N[C@@H](CC(C)C)C(=O)O,inactive,
O=C(O[C@@H](C(=O)O)[C@@H](OC(=O)c1ccccc1)C(=O)O)c1ccccc1,inactive,
C=CC(C)(O)CC/C=C(\C)CCC=C(C)C (stereo unspecified),inactive,
CC(C)C(=O)OCC(C)(C)C(O)C(C)C (stereo unspecified),inactive,
Cc1ccccc1C(=O)Nc1ccc(C(=O)N2CCCC(O)c3cc(Cl)ccc32)c(C)c1 (stereo unspecified),inactive,
CC(C)C(=O)OC/C=C/c1ccccc1,inactive,
C=C(C)C(=O)OCCOP(=O)(O)O,inactive,
NC/C=C/C(=O)O,inactive,
CC(C)c1ccccc1,inactive,
CCCCCCCCCC/C=C/C#N,inactive,
COc1ccccc1N1CCN(CCCNc2cc(=O)n(C)c(=O)n2C)CC1,inactive,
O=C1N(c2ccccc2)c2ccccc2C1(Cc1ccncc1)Cc1ccncc1,inactive,
OCc1c2ccccc2cc2ccccc12,inactive,
NCCC(O)(P(=O)(O)O)P(=O)(O)O,inactive,
CN(C)Cc1ccccc1,inactive,
COC(=O)c1ccc(OC)cc1,inactive,
Cc1cc(S(=O)(=O)O)c(N)cc1Cl,inactive,
O=C(O)c1ccccc1Nc1cc(Cl)ccc1C(=O)O,inactive,
CCCCNC(=S)NCCCC,inactive,
CC(C)(C)c1ccc(OC(=O)c2ccccc2O)cc1,inactive,

# From PubChem BioAssay (Tox21)
